In PubChem BioAssay (EPA / NIEHS):
Inconclusive results are not listed. Calls of active or inactive are those of the source. The calls were made as follows, unless noted: active = hit-call score of the fitted dose curve at least 0.9, where 1 is the maximum; inactive = score below 0.9.

How the values were obtained:
PGR (gene 5241) [1] = molecular target: PGR (gene 5241) (UniProt P06401); assay: TOX21_PR_BLA_Followup_Agonist_ratio: Tox21 HEK293 Progesterone Receptor (PR) Agonism Beta-lactamase Follow-Up Assay, Ratio (AID 2283933; active = hit-call score of the fitted dose curve at least 0.9, where 1 is the maximum)
PGR (gene 5241), sequence (P06401 whole entry, looked up): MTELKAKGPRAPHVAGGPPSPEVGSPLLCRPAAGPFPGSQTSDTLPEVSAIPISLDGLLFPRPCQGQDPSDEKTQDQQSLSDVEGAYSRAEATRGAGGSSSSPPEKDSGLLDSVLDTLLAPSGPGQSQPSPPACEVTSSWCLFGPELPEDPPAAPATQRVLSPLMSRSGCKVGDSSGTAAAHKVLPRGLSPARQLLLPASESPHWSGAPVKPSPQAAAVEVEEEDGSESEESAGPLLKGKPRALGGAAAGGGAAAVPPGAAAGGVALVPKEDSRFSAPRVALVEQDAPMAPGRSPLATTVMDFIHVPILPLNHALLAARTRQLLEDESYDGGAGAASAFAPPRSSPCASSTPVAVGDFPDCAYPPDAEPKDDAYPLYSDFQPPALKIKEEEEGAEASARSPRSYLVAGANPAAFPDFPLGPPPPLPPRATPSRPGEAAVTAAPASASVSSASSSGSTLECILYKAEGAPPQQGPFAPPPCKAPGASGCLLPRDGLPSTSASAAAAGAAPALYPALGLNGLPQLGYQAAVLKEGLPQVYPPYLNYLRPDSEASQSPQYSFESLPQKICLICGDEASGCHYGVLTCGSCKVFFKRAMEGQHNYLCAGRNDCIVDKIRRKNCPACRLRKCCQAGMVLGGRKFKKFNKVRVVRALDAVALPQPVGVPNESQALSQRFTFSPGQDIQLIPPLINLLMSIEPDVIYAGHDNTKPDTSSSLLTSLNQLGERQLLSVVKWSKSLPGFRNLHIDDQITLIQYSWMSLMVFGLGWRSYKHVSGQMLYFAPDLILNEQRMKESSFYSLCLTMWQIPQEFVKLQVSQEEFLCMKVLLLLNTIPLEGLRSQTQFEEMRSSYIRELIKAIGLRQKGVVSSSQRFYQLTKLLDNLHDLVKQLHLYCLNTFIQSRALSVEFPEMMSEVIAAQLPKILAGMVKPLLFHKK
How it was run: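 Cells were seeded and held 6 hr before compound addition, exposed for 16 hr at 37C, then given FRET substrate for 2 hr at room temperature. Agonism was scored from the blue/green substrate cleavage ratio against DMSO controls.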

PGR (gene 5241) [2] = molecular target: PGR (gene 5241) (UniProt P06401); assay: TOX21_PR_BLA_Followup_Antagonist_ratio: Tox21 HEK293 Progesterone Receptor (PR) Antagonism Beta-lactamase Follow-Up Assay, Ratio (AID 2283934; active = hit-call score of the fitted dose curve at least 0.9, where 1 is the maximum;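 also: PR-UAS-bla HEK293T cells stimulated with 1 nM R5020 agonist for 16 hr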)
How it was run: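 Cells are plated, rested 6 hr, then dosed with test compound in DMSO and challenged with 1 nM promegestone. After 16 hr incubation, substrate loading for 2 h at room temperature precedes fluorescence reading; viability is measured in the same wells.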

[3] = CEETOX_H295R_CORTISOL_noMTC: CeeTox H295R High-throughput Steroidogenesis Assay for Cortisol, maximum tolerated concentration (MTC) filtered results only (AID 2283916); settings: actives raise or lower the signal
How it was run: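 H295R human adrenal cells prestimulated 48 h with 10 uM forskolin, then exposed 48 h to chemical in 0.1% DMSO; cortisol in medium quantified by HPLC-MS/MS; bidirectional fit vs DMSO baseline, concentrations not MTT-filtered for MTC.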

[4] = CEETOX_H295R_CORTIC_noMTC: CeeTox H295R High-throughput Steroidogenesis Assay for Corticosterone (CORTIC), maximum tolerated concentration (MTC) filtered results only (AID 2283917); settings: actives raise or lower the signal
How it was run: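 Corticosterone secreted into the medium was measured by reverse-phase C18 HPLC with tandem MS after MTBE extraction. Cells (H295R) had 48 h forskolin (10 uM) stimulation before 48 h chemical exposure; gain or loss of signal was fitted relative to DMSO.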

[5] = CEETOX_H295R_DOC_noMTC: CeeTox H295R High-throughput Steroidogenesis Assay for DOC, maximum tolerated concentration (MTC) filtered results only (AID 2283918); settings: actives raise or lower the signal
How it was run: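 H295R cells prestimulated 48 h with 10 uM forskolin, then exposed 48 h to chemical in 0.1% DMSO. 11-Deoxycorticosterone in medium measured by MTBE extraction and HPLC-MS/MS; bidirectional fit vs DMSO, no MTC filter.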

[6] = CEETOX_H295R_ESTRADIOL_noMTC: CeeTox H295R High-throughput Steroidogenesis Assay for Estradiol, maximum tolerated concentration (MTC) filtered results only (AID 2283919); settings: actives raise or lower the signal
How it was run: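 Readout: dansyl-derivatized estradiol quantified by LC-MS/MS in medium from H295R cells dosed 48 h (0.1% DMSO) following 48 h forskolin (10 uM) prestimulation. Gain or loss of signal fitted against DMSO; no MTC filtering applied.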

[7] = CEETOX_H295R_PROG_noMTC: CeeTox H295R High-throughput Steroidogenesis Assay for Progesterone (PROG), maximum tolerated concentration (MTC) filtered results only (AID 2283920); settings: actives raise or lower the signal
How it was run: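 Readout: medium progesterone by MTBE extraction, reverse-phase C18 HPLC, ESI-positive MS/MS. Human H295R cells, 10 uM forskolin pretreatment 48 h, chemical 48 h in 0.1% DMSO. Gain or loss fitted against DMSO baseline.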

[8] = CEETOX_H295R_ESTRONE_noMTC: CeeTox H295R High-throughput Steroidogenesis Assay for Estrone, maximum tolerated concentration (MTC) filtered results only (AID 2283921); settings: actives raise or lower the signal
How it was run: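 Estrone in spent medium, quantified by tandem MS following dansyl chloride derivatization, after 48 h chemical exposure (0.1% DMSO) of forskolin-prestimulated (10 uM, 48 h) H295R cells; concentrations not MTC-filtered, bidirectional fit against DMSO.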

[9] = CEETOX_H295R_ANDR_noMTC: CeeTox H295R High-throughput Steroidogenesis Assay for Androstenedione (ANDR), maximum tolerated concentration (MTC) filtered results only (AID 2283915); settings: actives raise or lower the signal
How it was run: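 Androstenedione secreted into medium was measured by LC-MS/MS after MTBE extraction. Human adrenal H295R cells received 10 uM forskolin for 48 h before 48 h chemical exposure (0.1% DMSO). Gain or loss fitted against DMSO, including concentrations above the MTT-derived MTC.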

[10] = CEETOX_H295R_TESTO_noMTC: CeeTox H295R High-throughput Steroidogenesis Assay for Testosterone (TESTO), maximum tolerated concentration (MTC) filtered results only (AID 2283924); settings: actives raise or lower the signal
How it was run: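 Medium testosterone, measured by HPLC-MS/MS after liquid-liquid extraction, was fitted in both directions relative to DMSO without MTC filtering. Adrenal H295R cells received 48 h chemical exposure (0.1% DMSO final) after 48 h forskolin (10 uM) prestimulation; viability by MTT.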

Measured: AC50

O=C(c1ccccc1)c1ccc(O)cc1O
active: PGR (gene 5241) [2] 63.5 µM
inactive: PGR (gene 5241) [1]

Nc1c(Br)cc([N+](=O)[O-])cc1Br
inactive: [3] | [4] | [5] | [6] | [7] | [8]

CC(C)(C)c1cc(CCC(=O)NCCCCCCNC(=O)CCc2cc(C(C)(C)C)c(O)c(C(C)(C)C)c2)cc(C(C)(C)C)c1O
active: [7] 0.452 µM
inactive: [9] | [3] | [4] | [5] | [6] | [8] | [10]
